# From PubChem BioAssay (NCATS)
# Inconclusive results are not listed. A call without a number means that no potency is given here. Unmarked numbers belong to inactive results. Calls of active or inactive are those of the source. Unless noted, the call rests on the fitted dose curve; in most records, active means well fitted curve in the direction sought with a large enough effect; inconclusive means small, poorly fitted or top-dose-only effect, or another doubt; inactive means no such curve, though single readings can be large; an effect the other way counts as inactive or inconclusive.
# How the values were obtained:
# [1] = target: Aldehyde dehydrogenase, mitochondrial (Homo sapiens) (UniProt P05091); assay: qHTS for Inhibitors of the Aldehyde Dehydrogenase Family (ALDH2) Validation screens (AID 2061302; active means well fitted inhibition curve with a large enough effect; title and protocol of this record describe different tests)
# [2] = qHTS for Inhibitors of the Aldehyde Dehydrogenase Family (ALDH1A2, ALDH1A3, ALDH2, ALDH3A1) (AID 2061307); further: nearly all actives have a fitted effect of over 50% in size; on potency: test system not described further here; potency means the concentration at half of the fitted maximal effect
# [3] = target: Retinaldehyde dehydrogenase 3 (Homo sapiens) (UniProt P47895); assay: qHTS for Inhibitors of the Aldehyde Dehydrogenase Family (ALDH1A3) Confirmatory screens (AID 2061311); further: nearly all actives have a fitted effect of over 60% in size; further: potency means the concentration at half of the fitted maximal effect
# [4] = target: Aldehyde dehydrogenase 1A1 (Homo sapiens) (UniProt P00352); assay: qHTS for Inhibitors of the Aldehyde Dehydrogenase Family (ALDH1A1) Confirmatory screens (AID 2061316); further: nearly all actives have a fitted effect of over 65% in size; further: potency means the concentration at half of the fitted maximal effect
# [5] = target: Aldehyde dehydrogenase, mitochondrial (Homo sapiens) (UniProt P05091); assay: qHTS for Inhibitors of the Aldehyde Dehydrogenase Family (ALDH2) Confirmatory screens (AID 2061303; active means well fitted inhibition curve with a large enough effect; title and protocol of this record describe different tests; further: nearly all actives have a fitted effect of over 45% in size; further: potency means the concentration at half of the fitted maximal effect)
# [6] = target: Retinal dehydrogenase 2 (Homo sapiens) (UniProt O94788); assay: qHTS for Inhibitors of the Aldehyde Dehydrogenase Family (ALDH1A2) Confirmation screens (AID 2061314); further: potency means the concentration at half of the fitted maximal effect; nearly all actives have a fitted effect of over 65% in size
# [7] = target: Cellular tumor antigen p53 (Homo sapiens) (UniProt P04637); assay: Primary qHTS for small molecule compounds that upregulate eGFP-tagged delta133p53alpha (in C-terminal) cells. (AID 2060324)
# Cellular tumor antigen p53 (Homo sapiens), sequence (P04637 whole entry, looked up): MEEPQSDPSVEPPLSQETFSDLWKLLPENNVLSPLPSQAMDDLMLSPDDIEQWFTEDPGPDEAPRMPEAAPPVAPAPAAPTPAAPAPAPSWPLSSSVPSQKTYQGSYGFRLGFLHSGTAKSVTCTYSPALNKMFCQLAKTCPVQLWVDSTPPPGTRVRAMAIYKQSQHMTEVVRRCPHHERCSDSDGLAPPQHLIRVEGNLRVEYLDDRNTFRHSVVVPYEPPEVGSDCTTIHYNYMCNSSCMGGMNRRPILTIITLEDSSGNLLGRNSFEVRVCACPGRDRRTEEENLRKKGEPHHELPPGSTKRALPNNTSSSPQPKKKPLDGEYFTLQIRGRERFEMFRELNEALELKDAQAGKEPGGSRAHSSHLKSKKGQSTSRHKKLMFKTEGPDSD
# Summary of the method: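 In this qHTS, GFP-tagged delta133p53alpha levels are measured in fixed NCI-H358 cells after 24 h compound exposure at 37 °C. The cells are pre-induced with 100 ng/ml doxycycline, and signal is normalized to DMSO-treated wells as 0%.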
# [8] = target: Retinaldehyde dehydrogenase 3 (Homo sapiens) (UniProt P47895); assay: qHTS for Inhibitors of the Aldehyde Dehydrogenase Family (ALDH1A3) Validation screen (AID 2061312); further: nearly all actives have a fitted effect of over 45% in size
# [9] = target: Aldehyde dehydrogenase, mitochondrial (Homo sapiens) (UniProt P05091); assay: qHTS for Inhibitors of the Aldehyde Dehydrogenase Family (ALDH2) Primary screen (AID 2061308); further: nearly all actives have a fitted effect of over 55% in size
# [10] = target: Retinaldehyde dehydrogenase 3 (Homo sapiens) (UniProt P47895); assay: qHTS for Inhibitors of the Aldehyde Dehydrogenase Family (ALDH1A3) Primary screen (AID 2061315)
compound,measurement,setting,value
Cc1ncsc1CCCl,Potency,[1],inactive
N#CC(C#N)=Cc1ccc(O)c(O)c1,Potency,[1],inactive
same,Potency,[2],inactive
same,Potency,[3],0.798 µM (active)
same,Potency,[4],20.1 µM (active)
Cc1ccc(S(=O)(=O)N[C@@H](CCCCN)C(=O)CCl)cc1,Potency,[5],inactive
same,Potency,[2],inactive
same,Potency,[3],inactive
same,Potency,[6],12.7 µM (active)
N[C@@H](Cn1oc(=O)[nH]c1=O)C(=O)O,Potency,[7],inactive
same,Potency,[1],inactive
same,Potency,[8],inactive
NNC(N)=O,Potency,[1],inactive
CN(Cc1ccccc1)C[C@H]1CN2CC[C@H]1C[C@@H]2CNC(=O)c1ccc(C(F)(F)F)cc1,Potency,[5],inactive
CCC1(C2=NCCN2)Cc2ccccc2O1 (configuration not stated),Potency,[1],inactive
same,Potency,[8],inactive
O=C1CN=C(c2ccccc2Cl)c2cc(Br)ccc2N1,Potency,[9],inactive
same,Potency,[8],inactive
same,Potency,[10],inactive
CC(=O)OCC(N)C(=O)c1ccccc1 (configuration not stated),Potency,[9],inactive
COC1CC(OC2CCC3(C)C(CCC4C3CCC3(C)C(C5=CC(=O)OC5)C(OC(C)=O)CC43O)C2)OC(C)C1OC1OC(CO)C(O)C(O)C1O (configuration not stated),Potency,[9],inactive
C[C@@H]1C[C@@H](O)[C@]2(O)O[C@@H]3C[C@@]4(C=O)C(CC[C@@H]5C4CC[C@]4(C)[C@@](O)(C6=CC(=O)OC6)CC[C@]54O)C[C@H]3OC2O1 (some centres not stated),Potency,[9],inactive
CCOc1ccc(CCNC(=O)c2cc3ccncc3n2Cc2cccc(C)n2)cc1OCC,Potency,[2],inactive
same,Potency,[9],inactive
same,Potency,[10],inactive
same,Potency,[4],inactive
N#Cc1nc(-c2cccc3ccccc23)oc1NCc1ccccc1,Potency,[2],2.52 µM (active)
same,Potency,[10],inactive
same,Potency,[4],7.12 µM (active)
CC(=O)c1cccc(N=[N+]=[N-])c1,Potency,[2],inactive
CC1=CC(=O)[C@@H](O)[C@]2(C)C3[C@@H](O)[C@@H]4OC(=O)[C@@H]([C@H]4C)[C@]3(C)C(=O)[C@H](O)[C@@H]12 (some centres not stated),Potency,[9],inactive
O=[N+]([O-])/C=C/c1ccc2c(c1)OCO2,Potency,[2],5.01 µM (active)
same,Potency,[3],15.8 µM (active)
same,Potency,[8],inactive
same,Potency,[6],35.5 µM (active)
same,Potency,[4],3.57 µM (active)
CCCCCn1c(C)c(C(=O)c2ccc(OC)c3ccccc23)c2ccccc21,Potency,[2],inactive
C[C@H](NC(=O)Cc1cc(F)cc(F)c1)C(=O)N[C@@H]1N=C(c2ccccc2)c2ccccc2N(C)C1=O,Potency,[9],inactive
same,Potency,[8],inactive
same,Potency,[10],inactive
N#Cc1c(-c2cc(F)cc(-c3no[n+]([O-])c3C#N)c2)no[n+]1[O-],Potency,[5],0.357 µM (active)
same,Potency,[6],1.59 µM (active)
same,Potency,[4],11.3 µM (active)
C[C@@H](CN1CCC2(CC1)C(=O)NCN2c1cccc(F)c1)NC(=O)c1ccc(Br)cc1,Potency,[9],inactive
same,Potency,[8],inactive
same,Potency,[10],inactive
COC1CC(O[C@H]2CC[C@]3(C)C4CC[C@]5(C)[C@@H](C6=CC(=O)OC6)[C@@H](OC(C)=O)C[C@]5(O)C4CC[C@@H]3C2)OC(C)C1O (some centres not stated),Potency,[9],inactive
